Source: PubChem (National Center for Advancing Translational Sciences (NCATS))
Only some compounds are listed: those with a hit (about 3.3% of all), similar ones and a draw of the others.
Giardia FBPA inh: blocks Giardia fructose-bisphosphate aldolase activity | hit rate 0.71% among 290,000 | purified Giardia FBPA | AID 2451 | Potency, µM (titrated, usually from 59.6 µM), for the others: top-dose activity, negative = inhibition, actives largely listed as inhibitors; note: nearly all actives have a fitted effect of over 55% in size
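Giardia FBPA (40 nM reagent) was preincubated 10 min at RT with compound (up to 57.5 uM final), then substrate plus GAPDH/TPI/NAD/arsenate coupling system with diaphorase/resazurin was added; resorufin fluorescence (525/598 nm) was read after 20 min.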
LmPK inh: blocks Leishmania mexicana pyruvate kinase activity. hit rate 0.37% among 290,000. purified LmPK, Kinase-Glo ATP luminescence, 1 h. Potency, µM (highest dose often 57.5 µM), for inactives: at the highest dose activity change, negative = inhibition, most hits filed as inhibitors. Q27686
Target sequence (Q27686 whole entry, looked up): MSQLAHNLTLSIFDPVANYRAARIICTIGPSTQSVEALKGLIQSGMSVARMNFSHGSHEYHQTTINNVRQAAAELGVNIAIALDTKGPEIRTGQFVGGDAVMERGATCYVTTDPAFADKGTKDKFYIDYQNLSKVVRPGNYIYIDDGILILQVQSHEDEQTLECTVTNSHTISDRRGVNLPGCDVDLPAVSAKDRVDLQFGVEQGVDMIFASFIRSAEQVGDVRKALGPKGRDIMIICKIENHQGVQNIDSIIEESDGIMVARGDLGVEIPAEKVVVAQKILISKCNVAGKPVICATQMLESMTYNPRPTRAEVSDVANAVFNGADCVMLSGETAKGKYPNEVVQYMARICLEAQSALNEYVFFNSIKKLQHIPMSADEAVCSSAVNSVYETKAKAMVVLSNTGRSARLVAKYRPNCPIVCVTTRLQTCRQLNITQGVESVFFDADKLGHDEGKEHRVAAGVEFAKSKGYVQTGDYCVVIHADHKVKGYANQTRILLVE
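Purified LmPK (0.1 nM) converted ADP (0.1 mM) to ATP with PEP (0.5 mM) in imidazole buffer pH 7.2 with KCl and MgCl2, 1 h at room temperature. ATP was read by Kinase-Glo luminescence; data normalized to uninhibited and no-enzyme controls.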
RE007 growth inh: less growth of the S. pombe RE007 Vpr strain. hit rate 0.21% among 360,000. S. pombe RE007 Vpr strain, BacTiter-Glo ATP luminescence, 24 h. Potency, µM (titrated, usually from 92.2 µM), inactives show at the top dose activity change, negative = less growth, actives largely listed as inhibitors; active = well fitted falling curve with a large enough effect; inconclusive = small, poorly fitted or top-dose-only effect; inactive = no such curve, though single readings can be large or run the other way; note: nearly all actives have a fitted effect of over 50% in size
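Fission yeast RE007 carrying one integrated HIV-1 vpr copy, seeded at OD 0.01 in PMG+AL medium with 23 nL pinned compound. Grown 24 h at 30 degrees; viability read by BacTiter-Glo luminescence after 5 min.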
TbPYK inhibitor: blocks Trypanosoma brucei pyruvate kinase | Q57TT1 | TbPYK enzyme, Kinase-Glo Plus ATP luminescence, 45 min | Potency, µM (doses to about 76.8 µM), for inactives: top-dose activity, negative = inhibition, actives largely listed as inhibitors | hit rate 0.12% among 410,000 | AID 624173; note: nearly all actives have a fitted effect of over 50% in size
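Luminescent Kinase-Glo Plus end-point after 45 min room-temperature reaction of T. brucei pyruvate kinase started with 130 uM ADP (final). Buffer TEA 50 mM pH 7.2 with KCl, MgCl2, BSA, Tween-20; titration-based qHTS with fitted concentration-effect curves.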
Sm TGR block: blocks Schistosoma mansoni thioredoxin glutathione reductase | hit rate 3% among 360,000 | purified TGR, DTNB reduction, TNB absorbance 405 nm | Q962Y6 | Potency, µM (top dose mostly 114 µM), inactives show at the highest dose activity change, negative = inhibition, usual class: inhibitors; note: nearly all actives have a fitted effect of over 60% in size
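TGR 20 nM + NADPH 100 uM (dispensed conc.), cpd preinc 15 min RT; start with NADPH (500 uM addition) then DTNB (15 mM addition). Kinetic TNB absorbance, 405 nm filter. Four-parameter Hill fit across titration.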
* marks the source's active call; other numbers are inactive results. Unless noted, calls come from the whole dose curve; as a rule, active = well fitted curve in the direction sought with a large enough effect; inconclusive = small, poorly fitted or top-dose-only effect, or another doubt; inactive = no such curve, though single readings can be large; an effect the other way counts as inactive or inconclusive. % is set by controls: 0 for no effect and ±100 for the full control effect; potency is the fitted concentration of half-maximal effect.

Results for Cc1cc(O)c(C(c2ccccc2)N2CCN(c3ccccc3)CC2)c(=O)n1Cc1ccco1 (stereo unspecified) ?
TbPYK inhibitor: -2%; Sm TGR block: 3.2µM*

How did O=[N+]([O-])c1ccc2c(c1)nc1n2CCN(C2CCCCC2)C1 do in these assays?
Giardia FBPA inh: -3%; LmPK inh: 0%; RE007 growth inh: 3%; TbPYK inhibitor: -27%; Sm TGR block: 35µM*

How did COc1ccc(C(C)=O)cc1COc1cccnc1[N+](=O)[O-] do in these assays?
Giardia FBPA inh: -5%; LmPK inh: 0%; RE007 growth inh: 2%; TbPYK inhibitor: 5%; Sm TGR block: inconclusive

Results for Cc1ccc(NC(=O)CN2C(=O)S/C(=C\C(=O)Nc3ccc(Cl)cc3)C2=O)cc1 ?
Giardia FBPA inh: 3%; LmPK inh: 0%; RE007 growth inh: 18%; TbPYK inhibitor: -6%; Sm TGR block: -3%

What do the screens show for `COc1ccccc1CN(C)C(=O)c1ccc2c(c1)NC(=O)CS2`?
Giardia FBPA inh: -5%; LmPK inh: 4%; RE007 growth inh: 5%; TbPYK inhibitor: -2%; Sm TGR block: 9%

What do the screens show for `CCOc1ccc2[nH]c(=O)c(CN(Cc3ccco3)Cc3nnnn3Cc3ccccc3)cc2c1`?
Giardia FBPA inh: 9%; LmPK inh: -1%; RE007 growth inh: 11%; TbPYK inhibitor: 3%; Sm TGR block: 22µM*

Results for Cc1ccc(NC(=O)c2cc(S(=O)(=O)N3CCCC3)cn2C)cc1C ?
Giardia FBPA inh: 11%; LmPK inh: 1%; RE007 growth inh: -1%; TbPYK inhibitor: -10%; Sm TGR block: -5%

Results for COc1ccc(NC(=O)Nc2ccccc2C(N)=O)cc1OC ?
Giardia FBPA inh: -1%; LmPK inh: inconclusive; RE007 growth inh: 6%; TbPYK inhibitor: 3%; Sm TGR block: 2%

How did CCOC(=O)c1ccc(NC(=O)c2c(NCc3cccs3)sc3c2CCCCC3)cc1 do in these assays?
TbPYK inhibitor: inconclusive; Sm TGR block: 14µM*

Results for CC(=O)Nc1ccc(C)cc1-c1nc2ccccc2n(CC(=O)c2ccc(Cl)cc2)c1=O ?
TbPYK inhibitor: -10%; Sm TGR block: 20%

How did O=C(Nc1ccc2c(c1)OCO2)N1CCN(c2cccc(C(F)(F)F)c2)CC1 do in these assays?
Giardia FBPA inh: -6%; LmPK inh: 1%; RE007 growth inh: 23%; TbPYK inhibitor: -2%; Sm TGR block: 2%

What do the screens show for `CC(C)N=c1scc(-c2cccs2)n1/N=C/c1ccc(O)c(O)c1O`?
Giardia FBPA inh: inconclusive; LmPK inh: -11%; RE007 growth inh: inconclusive; TbPYK inhibitor: -23%; Sm TGR block: 20µM*

What do the screens show for `Cc1cc(C(=O)Nc2ccc(OCc3ccccc3)cc2)c(C)o1`?
Giardia FBPA inh: -2%; LmPK inh: 7.9µM*; RE007 growth inh: inconclusive; TbPYK inhibitor: -20%; Sm TGR block: -3%

How did C[C@H]1CN([C@@H](C)CO)C(=O)CCCn2cc(nn2)CO[C@@H]1CN(C)S(=O)(=O)c1ccc2ccccc2c1 do in these assays?
RE007 growth inh: -9%; TbPYK inhibitor: -14%

How did O=C(/C=C/c1ccc(O)c(O)c1)OC(Cc1ccc(O)c(O)c1)C(=O)O (stereo unspecified) do in these assays?
Giardia FBPA inh: inconclusive; LmPK inh: -27%; RE007 growth inh: 3%; TbPYK inhibitor: inconclusive; Sm TGR block: 35µM*

What do the screens show for `CC(C)c1cc(=O)oc2c3c4c(cc12)CCCN4CCC3`?
Giardia FBPA inh: inconclusive; LmPK inh: 12%; RE007 growth inh: -17%; TbPYK inhibitor: -3%; Sm TGR block: 45µM*

How did CCN(CC)S(=O)(=O)c1ccc(NC(=O)c2cc3ccc4cccnc4c3[nH]2)cc1 do in these assays?
TbPYK inhibitor: -11%; Sm TGR block: -1%

What do the screens show for `Cc1cc(C(=O)O)ccc1N=Cc1c(O)ccc2ccccc12`?
Giardia FBPA inh: -19%; LmPK inh: 0%; RE007 growth inh: -13%; TbPYK inhibitor: -4%; Sm TGR block: 50µM*

How did O=C(O)c1ccc2c(c1)C1C=CCC1C(c1ccncc1)N2 (stereo unspecified) do in these assays?
Giardia FBPA inh: inconclusive; LmPK inh: 6%; RE007 growth inh: -2%; TbPYK inhibitor: -15%; Sm TGR block: 22µM*

How did c1ccc2cc(N3CCCCC3)ccc2c1 do in these assays?
RE007 growth inh: -21%; TbPYK inhibitor: 11%
